Laboratory results from PubChem BioAssay (EPA / NIEHS).
Inconclusive results are not listed. Active and inactive are the calls of the source. How the source made its calls, unless noted: active means hit-call score of the fitted dose curve at least 0.9, where 1 is the maximum; inactive means score below 0.9.

Columns and labels:
[1] = ATG_TCF_b_cat_CIS: Attagene CIS-FACTORIAL HepG2 Assay for human T-Cell-Factor with beta-catenin (TCF/b-cat) (AID 2282965); conditions: HepG2 TCF/beta-catenin cis-reporter transcription, actives raise or lower the signal
Summary of the method: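 In this cis-format system, transfected HepG2 cells report endogenous transcription factor activity. Readout after 24 h exposure is reporter transcript abundance from RT-PCR and capillary electrophoresis, analysed for gain or loss of signal versus DMSO.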

[2] = ATG_TAL_CIS: Attagene CIS-FACTORIAL HepG2 Assay for human TAL Basal Promoter (AID 2282966); conditions: HepG2 Attagene cis-factorial TAL promoter reporter; actives raise or lower the signal;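 further: background control endpoint measuring basal TAL promoter reporter mRNA not a specific factor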
Summary of the method: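 HepG2, transient MRTU transfection, 24 h compound exposure; RNA → oligo(dT) RT → PCR → 6-FAM primer extension → HpaI digest → CE fluorescence. Bidirectional curve fit vs DMSO. Background-control readout.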

[3] = ATG_TGFb_CIS: Attagene CIS-FACTORIAL HepG2 Assay for human Transforming Growth Factor (TGF) (AID 2282967); conditions: HepG2 Attagene CIS TGFb reporter, mRNA transcription; actives raise or lower the signal
Summary of the method: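 Transcript-level reporter readout: HepG2 transfectants, 24 h exposure, RNA to cDNA, reporter-specific PCR, fluorescent primer extension, capillary sizing against ROX standards. Gain- or loss-of-signal relative to DMSO.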

[4] = ATG_VDRE_CIS: Attagene CIS-FACTORIAL HepG2 Assay for human Vitamin D Receptor Element (VDRE) (AID 2282968); conditions: HepG2 VDRE cis-reporter transcription, actives raise or lower the signal
Summary of the method: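 Steps: transfect HepG2 with multiple reporter transcription units; dose chemicals 24 h; isolate RNA; RT-PCR; label with 6-FAM primer extension; HpaI digest; capillary electrophoresis. Curves fitted both directions against DMSO.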

[5] = target: Estrogen receptor (Homo sapiens) (UniProt P03372); assay: ATG_ERa_TRANS: Attagene TRANS-FACTORIAL HepG2 Assay for human Estrogen Receptor alpha (ERa) (AID 2282970; active means hit-call score of the fitted dose curve at least 0.9, where 1 is the maximum); conditions: HepG2 Attagene TRANS ERa GAL4 reporter, mRNA
Summary of the method: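 Reporter mRNA induction after 24 hours, detected by fluorescent RT-PCR and capillary electrophoresis, gives the read-out. Cells are HepG2 transiently transfected with GAL4-UAS reporter transcription units responding to chimeric NR-Gal4. Activity is taken as gain of signal over DMSO baseline.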

[6] = target: X-box-binding protein 1 (Homo sapiens) (UniProt P17861); assay: ATG_Xbp1_CIS: Attagene CIS-FACTORIAL HepG2 Assay for human X-box Binding Protein 1 (XBP1) (AID 2282972); conditions: HepG2 XBP1 cis-element reporter, Attagene multiplex; actives raise or lower the signal
Summary of the method: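 Changes in reporter transcript abundance, read by RT-PCR and capillary electrophoresis, reflect endogenous transcription factor activity. Transfected HepG2 cells received compound for 24 hours; DMSO defined baseline for bidirectional analysis.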

[7] = ATG_M_19_TRANS: Attagene TRANS-FACTORIAL HepG2 Assay for M19 Transcription Factor (Internal Marker) (AID 2282974; active means hit-call score of the fitted dose curve at least 0.9, where 1 is the maximum); conditions: HepG2 Attagene TRANS-FACTORIAL M19 internal marker reporter
Summary of the method: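 Background-control readout: after 24 h chemical exposure of transfected HepG2 carrying GAL4-driven reporter units, RNA was reverse-transcribed, amplified, fluorescently labeled and sized by capillary electrophoresis; gain-of-signal fit against DMSO.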

[8] = target: Nuclear receptor subfamily 1 group I member 3 (Homo sapiens) (UniProt Q14994); assay: ATG_CAR_TRANS: Attagene TRANS-FACTORIAL HepG2 Assay for human Constitutive Androstane Receptor (CAR) (AID 2282969; active means hit-call score of the fitted dose curve at least 0.9, where 1 is the maximum;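 further: activators raise reporter mRNA above DMSO so AC50 marks induction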); conditions: HepG2 Attagene TRANS-FACTORIAL CAR reporter
Summary of the method: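 Steps: transient transfection of HepG2 with multiple GAL4-UAS reporter units; 24 h compound incubation; RNA isolation, RT-PCR, 6-FAM primer extension, HpaI digest; capillary electrophoresis. Gain-of-signal relative to DMSO negative control.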

[9] = target: Steroid hormone receptor ERR1 (Homo sapiens) (UniProt P11474); assay: ATG_ERRa_TRANS: Attagene TRANS-FACTORIAL HepG2 Assay for human Estrogen-Related Receptor alpha (ERRa) (AID 2282971; active means hit-call score of the fitted dose curve at least 0.9, where 1 is the maximum); conditions: HepG2 Attagene TRANS reporter, ERRa transactivation
Summary of the method: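 Transfected HepG2, 24 h dosing, ERRa-Gal4 chimera driving GAL4-UAS reporter. Readout: reporter mRNA via RT-PCR plus capillary electrophoresis (fluorescence). Positive direction vs DMSO control.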

[10] = ATG_GAL4_TRANS: Attagene TRANS-FACTORIAL HepG2 Assay for GAL4 (Internal Marker) (AID 2282976; active means hit-call score of the fitted dose curve at least 0.9, where 1 is the maximum); conditions: HepG2 Attagene TRANS GAL4 internal marker reporter
Summary of the method: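 RT-PCR/capillary electrophoresis readout of reporter mRNA. HepG2, transient MRTU transfection (GAL4-UAS reporters), 24 h compound exposure. Background-control endpoint, positive direction vs DMSO baseline.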

Measured: AC50

Chain of Nuclear receptor subfamily 1 group I member 3 (Homo sapiens) (Q14994 whole entry, looked up, the tested form may be a part): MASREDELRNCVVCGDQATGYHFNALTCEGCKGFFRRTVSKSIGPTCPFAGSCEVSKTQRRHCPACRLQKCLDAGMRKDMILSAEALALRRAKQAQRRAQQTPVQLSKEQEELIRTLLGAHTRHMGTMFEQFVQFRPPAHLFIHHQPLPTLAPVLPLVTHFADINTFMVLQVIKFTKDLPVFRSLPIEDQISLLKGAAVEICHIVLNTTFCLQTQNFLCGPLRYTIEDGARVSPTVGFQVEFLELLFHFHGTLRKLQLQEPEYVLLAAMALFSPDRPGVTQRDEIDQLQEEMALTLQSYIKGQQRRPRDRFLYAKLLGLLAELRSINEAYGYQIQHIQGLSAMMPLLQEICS
Chain of Estrogen receptor (Homo sapiens) (P03372 whole entry, looked up, the tested form may be a part): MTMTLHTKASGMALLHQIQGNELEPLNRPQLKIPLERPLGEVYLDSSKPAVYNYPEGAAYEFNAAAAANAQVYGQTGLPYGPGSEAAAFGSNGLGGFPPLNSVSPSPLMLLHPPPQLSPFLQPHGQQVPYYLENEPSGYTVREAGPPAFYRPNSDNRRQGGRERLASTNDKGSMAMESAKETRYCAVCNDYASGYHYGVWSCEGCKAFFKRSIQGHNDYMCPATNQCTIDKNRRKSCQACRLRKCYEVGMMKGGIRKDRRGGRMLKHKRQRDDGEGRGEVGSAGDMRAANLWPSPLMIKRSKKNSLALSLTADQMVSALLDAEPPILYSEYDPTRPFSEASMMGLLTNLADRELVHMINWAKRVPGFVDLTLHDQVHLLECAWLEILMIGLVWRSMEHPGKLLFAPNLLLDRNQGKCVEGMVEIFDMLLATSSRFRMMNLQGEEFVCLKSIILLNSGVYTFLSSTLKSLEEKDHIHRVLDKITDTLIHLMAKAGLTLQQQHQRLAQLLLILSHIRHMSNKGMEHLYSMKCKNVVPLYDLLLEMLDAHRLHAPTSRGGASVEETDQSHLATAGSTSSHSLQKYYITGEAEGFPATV
Chain of X-box-binding protein 1 (Homo sapiens) (P17861 whole entry, looked up): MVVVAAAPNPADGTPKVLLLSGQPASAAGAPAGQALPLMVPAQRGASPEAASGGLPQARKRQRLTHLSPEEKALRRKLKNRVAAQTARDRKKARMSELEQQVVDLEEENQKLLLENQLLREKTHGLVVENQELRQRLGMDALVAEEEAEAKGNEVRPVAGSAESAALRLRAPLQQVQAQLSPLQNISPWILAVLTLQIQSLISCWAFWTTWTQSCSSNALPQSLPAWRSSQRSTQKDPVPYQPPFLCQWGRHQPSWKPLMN
Chain of Steroid hormone receptor ERR1 (Homo sapiens) (P11474 whole entry, looked up, the tested form may be a part): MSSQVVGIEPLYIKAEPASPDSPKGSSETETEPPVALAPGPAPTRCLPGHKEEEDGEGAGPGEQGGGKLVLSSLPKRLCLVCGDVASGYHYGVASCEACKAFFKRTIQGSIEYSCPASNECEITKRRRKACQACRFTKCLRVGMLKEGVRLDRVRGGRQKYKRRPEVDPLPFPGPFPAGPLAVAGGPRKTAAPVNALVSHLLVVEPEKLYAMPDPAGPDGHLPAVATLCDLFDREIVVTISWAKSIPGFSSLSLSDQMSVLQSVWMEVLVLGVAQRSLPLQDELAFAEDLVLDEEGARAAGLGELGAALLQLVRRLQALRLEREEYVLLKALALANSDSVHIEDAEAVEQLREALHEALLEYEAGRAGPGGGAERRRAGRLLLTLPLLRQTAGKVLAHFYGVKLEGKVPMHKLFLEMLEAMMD

O=S(=O)(Cl)C(F)(F)C(F)(F)C(F)(F)C(F)(F)C(F)(F)C(F)(F)C(F)(F)C(F)(F)F
inactive: [1] | [2] | [3] | [4] | [6] | [7]
active: [5] 20.7 µM

N#CCCOCCC#N
inactive: [1] | [2] | [3] | [4] | [8] | [9] | [6] | [10]

NCC(F)(F)C(F)(F)C(F)(F)C(F)(F)C(F)(F)C(F)(F)C(F)(F)C(F)(F)F
inactive: [1] | [2] | [3] | [4] | [5] | [9] | [10]

Cc1ccc(O)c(-n2nc3ccccc3n2)c1
inactive: [1] | [2] | [3] | [4] | [6]
active: [5] 13.4 µM

Cc1ccc([N+](=O)[O-])c(C)c1
inactive: [1] | [2] | [3] | [4]

CC(O)C#CC(C)O (stereo unspecified)
active: [1] 99.5 µM | [4] 39.5 µM
inactive: [2] | [3] | [5] | [6]

O=C(Cl)C(F)(F)C(F)(F)C(F)(F)C(F)(F)C(F)(F)C(F)(F)F
inactive: [1] | [2] | [3] | [4] | [5] | [9] | [6] | [10]

CN1CN(C)CN(C)C1
inactive: [1] | [2] | [3] | [4] | [8]
active: [6] 169 µM

C=CC(=O)OCC(F)(F)C(F)(F)C(F)(F)C(F)(F)C(F)(F)C(F)(F)C(F)(F)C(F)F
active: [1] 89.1 µM
inactive: [2] | [3] | [4]

CCc1cc(Cc2cc(CC)c(N)c(CC)c2)cc(CC)c1N
inactive: [3] | [5]
active: [1] 33.4 µM | [2] 53.4 µM | [4] 11.6 µM | [6] 38.3 µM

CC1=CC2C3C=CC(C3)C2C1C (stereo unspecified)
active: [4] 1.81 µM
inactive: [1] | [2] | [3] | [5] | [6]

CCCCCCCCCCCC(=O)Cl
active: [1] 161 µM
inactive: [2] | [3] | [4] | [5] | [6]

O=C(O)C(F)(F)OC(F)(F)C(F)(F)OC(F)(F)C(F)(F)OC(F)(F)F
inactive: [1] | [2] | [3] | [4] | [5] | [6]

CC(C)(C)C(=O)C1C(=O)c2ccccc2C1=O
active: [4] 42.2 µM
inactive: [1] | [2] | [3] | [5]

O=C(c1ccccc1)c1ccc(Cl)cc1
inactive: [1] | [2] | [6]
active: [3] 100 µM | [4] 47.6 µM | [5] 12.1 µM

CCC(Cc1c(I)cc(I)c(N)c1I)C(=O)O (stereo unspecified)
inactive: [2] | [3] | [4]
active: [1] 55.5 µM | [5] 4.99 µM

CC1=CCC(=O)O1
inactive: [1] | [2] | [3] | [4]

CCCCC(CC)COC(=O)c1ccc(N(C)C)cc1 (stereo unspecified)
active: [5] 5.75 µM
inactive: [1] | [2] | [3] | [4] | [6]

CC(C)CC=C(C=O)c1ccccc1
inactive: [1] | [2] | [3] | [4] | [9] | [7] | [10]
active: [5] 21.5 µM

O=C(O)C(F)(F)C(F)(F)C(F)(F)C(=O)O
inactive: [1] | [2] | [3] | [4] | [5] | [6] | [7]

CSc1ccc(Cl)cc1
inactive: [1] | [2] | [3] | [4] | [5] | [6] | [7]

CCCCCCCCCCCCC[N+](C)(C)Cc1ccccc1
inactive: [1] | [2] | [3] | [4] | [5] | [6]

Cc1ccc(S(=O)(=O)C(I)I)cc1
inactive: [2] | [3] | [5]
active: [1] 8.97 µM | [4] 9.01 µM | [6] 7.84 µM

OCCCCC(F)(F)C(F)(F)C(F)(F)C(F)(F)F
inactive: [1] | [2] | [3] | [4]

CCOCOCC
inactive: [1] | [2] | [3] | [4] | [5] | [6] | [7]

NC(=O)C(F)(F)C(F)(F)C(F)(F)F
inactive: [1] | [2] | [3] | [4]

Cc1cc(O)c(C(C)(C)C)cc1C(C)(C)C
inactive: [1] | [2] | [4] | [8] | [5] | [6]
active: [3] 2.2 µM

CC(C)(C)c1cc(Cc2cc(C(C)(C)C)c(O)c(C(C)(C)C)c2)cc(C(C)(C)C)c1O
active: [4] 2.31 µM
inactive: [1] | [2] | [3] | [5] | [6] | [7]

CN(C(=O)C(F)(F)C(F)(F)C(F)(F)F)[Si](C)(C)C
inactive: [1] | [2] | [3] | [4] | [5] | [6]

CCn1c2ccccc2c2ccccc21
active: [3] 0.0275 µM
inactive: [1] | [2] | [4] | [5] | [6]
